Among all 400,000 compounds or so, about 2,100 (0.53%) were called active. About 14% were inconclusive and are not listed. No rule for the calls is given here. For the sample, actives were picked, then their nearest neighbours and some compounds at random.
Each compound was assayed against Ataxin-2 (Homo sapiens) (UniProt Q99700) (assay: qHTS for Inhibitors of ATXN expression.).
Chain of Ataxin-2 (Homo sapiens) (Q99700 whole entry): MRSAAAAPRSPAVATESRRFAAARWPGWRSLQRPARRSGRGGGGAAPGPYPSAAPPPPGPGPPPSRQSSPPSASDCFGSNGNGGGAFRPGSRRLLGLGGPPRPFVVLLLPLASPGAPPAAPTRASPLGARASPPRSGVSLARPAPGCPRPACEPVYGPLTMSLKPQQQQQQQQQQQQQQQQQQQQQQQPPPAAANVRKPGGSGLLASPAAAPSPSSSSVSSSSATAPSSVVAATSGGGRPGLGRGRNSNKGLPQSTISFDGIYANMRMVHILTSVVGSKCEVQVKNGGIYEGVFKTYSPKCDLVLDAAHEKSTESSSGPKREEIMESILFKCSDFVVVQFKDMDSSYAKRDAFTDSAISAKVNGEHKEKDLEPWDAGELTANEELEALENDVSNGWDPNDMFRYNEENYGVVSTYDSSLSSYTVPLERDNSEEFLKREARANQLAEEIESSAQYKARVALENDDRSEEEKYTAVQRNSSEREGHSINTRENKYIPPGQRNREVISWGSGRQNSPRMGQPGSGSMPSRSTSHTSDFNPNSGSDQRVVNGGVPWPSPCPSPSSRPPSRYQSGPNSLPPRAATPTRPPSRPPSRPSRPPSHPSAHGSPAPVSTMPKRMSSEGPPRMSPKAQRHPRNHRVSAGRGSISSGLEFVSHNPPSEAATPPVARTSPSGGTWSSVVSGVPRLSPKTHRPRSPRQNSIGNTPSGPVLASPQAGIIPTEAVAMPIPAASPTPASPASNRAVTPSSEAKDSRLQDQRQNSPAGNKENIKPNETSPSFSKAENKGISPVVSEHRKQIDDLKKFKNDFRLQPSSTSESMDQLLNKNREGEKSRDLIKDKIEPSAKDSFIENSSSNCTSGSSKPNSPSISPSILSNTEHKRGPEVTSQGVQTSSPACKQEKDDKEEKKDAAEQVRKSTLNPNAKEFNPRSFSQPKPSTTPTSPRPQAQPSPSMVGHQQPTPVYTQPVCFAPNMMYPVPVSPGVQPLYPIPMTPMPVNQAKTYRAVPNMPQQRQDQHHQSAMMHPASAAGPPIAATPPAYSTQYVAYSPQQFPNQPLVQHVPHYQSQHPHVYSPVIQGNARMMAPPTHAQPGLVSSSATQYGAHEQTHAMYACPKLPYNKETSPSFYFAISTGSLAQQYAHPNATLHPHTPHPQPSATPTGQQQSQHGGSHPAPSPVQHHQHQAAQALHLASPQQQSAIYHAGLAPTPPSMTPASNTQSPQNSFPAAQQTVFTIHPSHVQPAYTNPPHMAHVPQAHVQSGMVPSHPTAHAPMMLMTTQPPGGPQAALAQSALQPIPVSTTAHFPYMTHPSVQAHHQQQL
Type: functional
For `COc1cc2c(cc1OC)CN(Cc1cc(=O)n3c(-c4ccccc4)csc3n1)CC2`, the Potency was “inactive”. In the case of `CC(=O)NS(=O)(=O)c1ccc(/N=c2\ssc3c2-c2cc(C)ccc2NC3(C)C)cc1`, the Potency is reported as 39.8 µM (active). `CCCOc1ccc(C(=O)C(CCC(CNCC)C(=O)c2ccc(OCCC)cc2)CNCC)cc1` (stereo not given) was tested, and the Potency was 22.4 µM (active). `CC(=O)Nc1ccc(CN2CCN(C3CCCCC3)C(CCO)C2)cc1` (stereo not given) was tested, and the Potency was “inactive”. For `COc1ccc(CCNC(=S)NC(=O)c2cc(OC)c(OC)c(OC)c2)cc1OC`, the Potency was “inactive”. `Cc1ccc(Cn2ncn(-c3ccccc3)c2=O)cc1` was tested, and the Potency was “inactive”. `CC(C)Oc1ccc(C(CCN)C2CCCCC2)cc1` (stereo not given) was tested, and the Potency was 25.1 µM (active). For `CCOc1ccc(CCN2C(=O)C(=O)N([C@@H](CC(C)C)CN3CCC[C@H]3CN3C(=O)C(=O)NC[C@@H]3Cc3ccccc3)C[C@@H]2Cc2ccccc2)cc1`, the Potency was 25.1 µM (active). With `CCCCN(CC)CCNC(=O)c1cc2c(-c3ccc(Cl)cc3)nn(C)c2s1` the Potency was 39.8 µM (active). For `Cc1nnsc1C(=O)NNc1ccc(Cl)cc1`, the Potency was “inactive”. With `CCCCCCN1C[C@@H](n2cc(COC(=O)c3ccccc3)nn2)[C@H](O)C[C@@H]1c1ccc(C)cc1` the Potency was 22.4 µM (active). `O=c1ccc2ccc(O)cc2o1` was tested, and the Potency was “inactive”. In the case of `Cc1ccc(S(=O)(=O)c2c(C)nn(C(C)(C)C)c2OC(=O)C(C)C)cc1`, the Potency is reported as “inactive”. In the case of `C/C(=N\Nc1ccc([N+](=O)[O-])cc1)c1cc2ccccc2o1`, the Potency is reported as “inactive”. With `C=CC[C@@H](CC(=O)N[C@@H](CO)Cc1ccccc1)C(=O)N[C@H](COC(=O)[C@H](CC=C)CC(=O)OC(C)(C)C)Cc1c[nH]c2ccccc12` the Potency was 28.2 µM (active). `C=C1CC2(OC1=O)c1ccccc1CCc1ccccc12` was tested, and the Potency was 5.97 µM (active). `Cc1occc1C(=O)N/N=C/c1cccc2ccccc12` was tested, and the Potency was “inactive”. `COc1cc2ccc(=O)oc2c(O)c1O` was tested, and the Potency was “inactive”. In the case of `O=C1CSc2ccc(S(=O)(=O)NCc3ccc(F)cc3)cc2N1`, the Potency is reported as “inactive”. For `NC1=NC[C@H](c2ccccc2)N1CCc1cc(C(F)(F)F)cc(C(F)(F)F)c1`, the Potency was 28.2 µM (active). For `CCOc1ccc2nc(N3C(=O)/C(=C/c4ccc(Cl)cc4)NC3=S)sc2c1`, the Potency was “inactive”. In the case of `CCCOc1cccc(C2c3c(oc4ccc(F)cc4c3=O)C(=O)N2CCCN2CCOCC2)c1` (stereo not given), the Potency is reported as “inactive”. `CCC(=O)c1cc2c(C)cc(=O)oc2c(C)c1O` was tested, and the Potency was “inactive”. In the case of `CCOC(=O)c1cc(C(=O)OCC)c2ccccn2c1=O`, the Potency is reported as “inactive”. In the case of `COc1cccc(C2C3=C(O)CC(C)(C)CC3=NC(C)=C2C(=O)Nc2nc3ccccc3s2)c1OC` (stereo not given), the Potency is reported as “inactive”. For `COc1cc(/C=C/C(=O)OCC(=O)Nc2ccc([N+](=O)[O-])cc2)ccc1O`, the Potency was “inactive”. `O=C(Nc1cc(S(=O)(=O)N2CCCC2)ccc1Cl)c1ccncc1` was tested, and the Potency was “inactive”. With `OC[C@@H]1[C@@H](c2ccc(Cl)cc2)C(c2ccc(F)cc2)=NN1c1ccccc1` the Potency was “inactive”. In the case of `OCCCNc1nc(-c2ccccc2)c2cc(Cl)ccc2n1`, the Potency is reported as “inactive”. In the case of `COCCNC(=O)/C(=C/c1ccccc1Cl)c1ccccc1`, the Potency is reported as “inactive”. With `N=c1oc2cc(O)ccc2cc1C(=O)Nc1ccc(Cl)cc1` the Potency was “inactive”. For `c1ccc(-c2nc(CN3CCN(c4ccccn4)CC3)c[nH]2)cc1`, the Potency was “inactive”. In the case of `Cn1c(C(=O)N2CCOCC2)cc2c(=O)n3ccccc3nc21`, the Potency is reported as “inactive”. With `Cc1cc(NCCCCO)n2c(nc3ccccc32)c1C#N` the Potency was “inactive”. For `CCOC(=O)Nc1ccc2c3c(cccc13)-c1ccccc1-2`, the Potency was “inactive”. `C=CCn1c(=N)c(C(=O)NCCCOC)cc2c(=O)n3ccccc3nc21` was tested, and the Potency was “inactive”. For `O=S(=O)(Nc1cccc(Cl)c1)c1ccc2[nH]c3c(c2c1)CCCCCC3`, the Potency was 31.6 µM (active). In the case of `Cc1cc(N2CCOCC2)nc2ccc(NC(=O)CCC(=O)N3CCCC(C)C3)cc12` (stereo not given), the Potency is reported as “inactive”. For `COCCn1c(-c2cccs2)nc2nc3ccccc3nc21`, the Potency was “inactive”. For `Cc1ccn2c(Nc3ccc(C(C)C)cc3)c(-c3cccnc3)nc2c1`, the Potency was 39.8 µM (active). `CC(=O)c1cccc(NC(=O)c2ccccc2-c2ccccc2C(=O)O)c1` was tested, and the Potency was “inactive”. In the case of `CC1=CN2C(=N)/C(=C/c3cc(Cl)c(O)c(Cl)c3)C(=O)N=C2S1`, the Potency is reported as “inactive”. With `COc1ccc(C2CC(c3ccccc3)=NN2C(=O)c2ccc(Cl)c([N+](=O)[O-])c2)cc1` (stereo not given) the Potency was 31.6 µM (active). `N=C1SC(c2ccccc2)C(=O)N1c1ncc(Cc2ccccc2Cl)s1` (stereo not given) was tested, and the Potency was 12.6 µM (active). `CN(C)CCNC(=O)c1cccc(-c2cnc3c(NC=O)cc(-c4cc(F)c(F)c(F)c4)cn23)c1` was tested, and the Potency was 25.1 µM (active). `COc1cccc(/C=C2\SC(=S)N(CC(=O)N(C)C3CCS(=O)(=O)C3)C2=O)c1` (stereo not given) was tested, and the Potency was 35.5 µM (active). `Cn1c(C(=O)NC2CCCCC2)cc2c(=O)n3ccccc3nc21` was tested, and the Potency was “inactive”. For `CCCn1nc(NC(=O)COC)c2cc3cccc(C)c3nc21`, the Potency was “inactive”. In the case of `N#C/C(=C\c1cccnc1)c1nc2c(s1)CCCC2`, the Potency is reported as “inactive”. With `CC(=O)Nc1ccc(NC(=O)C(C)OC(=O)/C=C/c2cccs2)cc1` (stereo not given) the Potency was “inactive”. In the case of `NC(=O)c1sc2nc(-c3ccccc3)ccc2c1N`, the Potency is reported as “inactive”. With `CCOC(=O)C1=C(C)c2ccccc2N(C(=O)OC)C1(C)C(=O)OCC` (stereo not given) the Potency was 35.5 µM (active). `COc1ccccc1N1CCN(c2nc(CNC(=O)C3CC34CCCC4)nc3ccccc23)CC1` (stereo not given) was tested, and the Potency was 35.5 µM (active). `O=C(Nc1cccc(-c2csc(Nc3ccc(Cl)cc3)n2)c1)c1cc([N+](=O)[O-])cc(C(F)(F)F)c1` was tested, and the Potency was 35.5 µM (active). For `CCc1ccc2nc3nc(C)cc(C)c3c(N)c2c1`, the Potency was “inactive”. For `Fc1ccc(N2CCN(C(S)=NCc3ccco3)CC2)cc1`, the Potency was “inactive”. In the case of `O=C1CCn2c1c(O)c1ccccc1c2=O`, the Potency is reported as “inactive”. With `CCC(=O)Nc1c(-c2ccccc2)c(=O)c2ccccc2n1C` the Potency was “inactive”. With `CCOC(=O)c1c(-c2ccc(C)o2)csc1NC(=S)NC(=O)N(C)C` the Potency was 39.8 µM (active). In the case of `Cc1cc(C)c(C#N)c(SCc2ccc(F)cc2)n1`, the Potency is reported as “inactive”. With `CN1Cc2c(N3CCOCC3)nc3sc(C(=O)c4ccc(Br)cc4)c(N)c3c2CC1(C)C` the Potency was “inactive”. `COC(=O)c1cc(-c2cc(OC)ccc2OC)nc2c1c(=O)n(C)c(=O)n2Cc1ccccc1` was tested, and the Potency was “inactive”. `O=C(Oc1ccc2ccc(=O)oc2c1)c1cccs1` was tested, and the Potency was “inactive”. For `Cc1c(N=C2N=C(NC(=O)c3ccc(F)cc3)c3ccccc32)c(=O)n(-c2ccccc2)n1C`, the Potency was “inactive”. `CC(C)CC(COCc1cccc(C(F)(F)F)c1)N1CCN(C(=O)c2cccc(C(F)(F)F)c2)CCC1=O` (stereo not given) was tested, and the Potency was 31.6 µM (active). With `Cc1ccc(NC(=O)C(Nc2cccc(C)c2)c2ccccc2)cc1` (stereo not given) the Potency was “inactive”. `Cn1c2ccccc2c2nnc(N/N=C/c3ccc(O)cc3)nc21` was tested, and the Potency was “inactive”. For `O=C1c2cccnc2C(=O)N1Cc1ccc(F)cc1S(=O)(=O)NCc1ccco1`, the Potency was “inactive”. `CCCCOCCCNC(=O)C[C@@H]1C[C@@]2(C(=O)OC)CCCCC=C2N(Cc2ccc(Cl)cc2Cl)C1=O` was tested, and the Potency was 39.8 µM (active). With `Cc1ccc(Cl)cc1N1CCN(C(=O)Cc2csc(Nc3nc(S)nc4ccccc34)n2)CC1` the Potency was “inactive”. In the case of `COc1ccccc1CCn1cnc(-c2ccc(Br)cc2)c1C(C)C`, the Potency is reported as 25.1 µM (active). `N#C/C(=N/Nc1ccc(OC(F)(F)F)cc1)C(N)=S` was tested, and the Potency was 10 µM (active). With `C/C(=N\NC(=O)c1ccc(-n2cnnn2)cc1)c1ccc(Cl)cc1` the Potency was “inactive”. With `CCN(CCCn1c(=S)[nH]c2ccc(N3CCOCC3)cc2c1=O)c1ccccc1` the Potency was “inactive”. `Cc1c(Cc2ccccc2)c(=O)oc2c(CN(C)C)c(O)c(Cl)cc12` was tested, and the Potency was “inactive”. With `CCN(CC)CCN1C(=O)/C(=C\c2ccc(Cl)c([N+](=O)[O-])c2)S/C1=N\c1ccc(OC)cc1` the Potency was 28.2 µM (active). `CC(C)(C)c1ccc2c(c1)OC(C(=O)N/N=C\c1ccncc1)CO2` (stereo not given) was tested, and the Potency was “inactive”. For `CCOC(=O)Cc1c(C)c2c(O)cc(O)cc2oc1=O`, the Potency was “inactive”. `COCCNC(=O)c1ccc(Cn2c(SCC(N)=O)nc3ccccc3c2=O)cc1` was tested, and the Potency was “inactive”. For `CN1C(=O)c2ccc(NC(=O)c3ccc(Cl)cc3Cl)cc2C1=O`, the Potency was “inactive”. With `CCC(C)n1c(=N)c(C(=O)NCc2ccco2)cc2c(=O)n3cc(C)ccc3nc21` (stereo not given) the Potency was “inactive”. In the case of `Cc1ccc(-c2nc(CS(=O)(=O)CC(=O)NCc3ccc4c(c3)OCO4)c(C)o2)cc1`, the Potency is reported as “inactive”. In the case of `O=C(c1ccco1)[C@@H]1[C@@H]2C(=O)N(c3ccc(F)cc3)C(=O)[C@@H]2[C@H]2C=Cc3ccccc3N21`, the Potency is reported as “inactive”. In the case of `N#CCCn1nc(-c2ccc(Br)cc2)cc1Nc1ccccc1NC(=O)C(F)(F)F`, the Potency is reported as “inactive”. For `O=C(COc1ccc([N+](=O)[O-])cc1)N(C1CCCCC1)C1CCS(=O)(=O)C1` (stereo not given), the Potency was “inactive”. For `O=S(=O)(c1ccc(SCCOc2ccccc2)nc1)N1CCCC1`, the Potency was “inactive”. `Cn1c(C(=O)O)cc2c(=O)n3ccccc3nc21` was tested, and the Potency was “inactive”. For `COC(=O)c1c(C)[nH]c(C(=O)NCCc2ccc(S(N)(=O)=O)cc2)c1C`, the Potency was “inactive”. For `O=C(CCl)NNc1nc(-c2ccccc2)c2cc(Cl)ccc2n1`, the Potency was 1.58 µM (active). For `Oc1nc(N2CCOCC2)cc2ccccc12`, the Potency was “inactive”. In the case of `CS(=O)(=O)c1ccc(C(=O)NNC(=O)c2ccccc2-n2cccc2)cc1`, the Potency is reported as “inactive”. `C/C(=N\NC(=O)CSCc1ccc([N+](=O)[O-])cc1)c1ccccc1` was tested, and the Potency was “inactive”. For `O=C(Cn1sc2ccccc2c1=O)Nc1ccccc1`, the Potency was 39.8 µM (active). With `Cc1cc(C)c2c(N)c(C(=O)N/N=C/c3cccs3)sc2n1` the Potency was “inactive”. With `COc1ccccc1[C@@H]1C(c2cccc(Cl)c2)=NN(c2ccc(Br)cc2)[C@H]1C(=O)N1CCOC1=O` the Potency was “inactive”. With `COC(=O)c1ccc(N2C(c3cc(OC)cc(OC)c3)=Cc3ccc(-c4cccnc4)cc3C2CC(=O)C2CC2)cc1` (stereo not given) the Potency was “inactive”. For `CC(=O)Nc1cccc(C(=O)NC2CCCc3c2cnn3-c2ccc(C(C)(C)C)cc2)c1` (stereo not given), the Potency was 8.91 µM (active). `COc1cccc2cc(C(=O)C3=C(O)C(=O)N(CCN4CCOCC4)C3c3ccc(Cl)cc3)oc12` (stereo not given) was tested, and the Potency was “inactive”. In the case of `O=C(Nc1ccccc1)Nc1ccc2ncoc2c1`, the Potency is reported as “inactive”. With `O=C(O)c1ccc(N2C(=O)CC(SC(=NCc3ccc4c(c3)OCO4)Nc3ccc(F)cc3)C2=O)cc1` (stereo not given) the Potency was “inactive”. In the case of `Cc1ccc(CN2C(=O)CC(c3ccc(Cl)cc3)c3c(C)nn(-c4nc(C)cc(C)n4)c32)cc1` (stereo not given), the Potency is reported as 39.8 µM (active). With `CCCCC(CC)CN1C(=O)/C(=C/c2c[nH]nc2-c2ccccc2)SC1=S` (stereo not given) the Potency was 22.4 µM (active). For `CCCCCCCNC(=O)C1(CC2CC(c3cccc(Br)c3)=NO2)CCNCC1` (stereo not given), the Potency was 31.6 µM (active). With `CCCc1nc2ccc(C)cn2c1Cc1ccccc1` the Potency was 22.4 µM (active). In the case of `O=C(NCCOC(=O)c1ccccc1)c1ccccc1`, the Potency is reported as “inactive”.

Source: ChEMBL document CHEMBL1201862, “PubChem BioAssay data set” (2004)
